# Measured values as given in PMC7819943, “Rice protein-binding microarrays: a tool to detect cis-acting elements near promoter regions in rice”.
# In all, about 68,000 sequences were measured (“fluorescence intensity (a.u.)”: median about 9,100, highest 2% from about 16,000 on). The sample holds the highest values, similar sequences and a random draw of the others, so the mix is not that of the screen.
# Biological target: OsWRKY34 (Oryza sativa, UniProt Q0JBA9 1-250)
# Assay: protein-binding microarray (RPBM); PBS, 2% BSA, 51.3 ng/ul salmon testes DNA, 50 uM zinc acetate, 200 nM TF, 25 C, 1 h; high values mean tight binding
# Conditions: protein: recombinant; tags: N-terminal polyhistidine and DsRed monomer fusion (pET32a); label: CyDye5-dUTP incorporated in the synthesized complementary strand; 3' TTTTT single-stranded linker to array surface; dsDNA, one strand shown
# Method in brief: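 Ni–NTA purification followed expression in E. coli BL21-CodonPlus of transcription factors fused N-terminally to a polyhistidine tag and DsRed. At 200 nM in PBS with 2% BSA, salmon testes DNA and 50 µM zinc acetate, the protein was incubated for 1 h at 25 °C with a custom Agilent array that had been primer-extended with Cy5-dUTP and blocked with 2% BSA. After washing, the array was read on an Axon 4000B scanner. The binding signal is per-feature fluorescence intensity in arbitrary units.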
# Sequence of OsWRKY34 (Q0JBA9 entry or part of it): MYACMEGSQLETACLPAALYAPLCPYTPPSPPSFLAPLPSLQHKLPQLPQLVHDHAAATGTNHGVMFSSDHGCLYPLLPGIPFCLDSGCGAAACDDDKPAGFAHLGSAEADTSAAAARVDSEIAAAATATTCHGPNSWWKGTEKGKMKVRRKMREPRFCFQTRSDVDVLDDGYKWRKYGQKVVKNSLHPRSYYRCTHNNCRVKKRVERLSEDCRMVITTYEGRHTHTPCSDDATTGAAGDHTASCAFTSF
row,Sequence,binding signal
1,TCCATCCCGGCCCGGCACTGCACACACGCGCGTAGTACCACGGAGTCACCTAGTGCAG,8130 fluorescence intensity (a.u.)
2,CCTGTCATGGAGGATGTTTCCTGAAGTTTCAGAGCTGTATCGGAGTCACCTAGTGCAG,8310 fluorescence intensity (a.u.)
3,TCGTGTTGGTGGTGGTGGTGGTGTGCGGGCGGGCGGGCGCCGGAGTCACCTAGTGCAG,33300 fluorescence intensity (a.u.)
4,CTAGCTCACACACAATTGCATACACCTAGCTCAAAAGCCTCGGAGTCACCTAGTGCAG,9080 fluorescence intensity (a.u.)
5,TTTTTCACGGGGATGGGTCGGGGATTGTTGACTGATAAAGCGGAGTCACCTAGTGCAG,21700 fluorescence intensity (a.u.)
6,TTTTTCTTTTCTCGCGTACAGCTGGACGCTTCGTTTGCTTCGGAGTCACCTAGTGCAG,11100 fluorescence intensity (a.u.)
7,ACTTTTTAAAACATGTTTGACCGTTCATCTTATTCAAAAACGGAGTCACCTAGTGCAG,8410 fluorescence intensity (a.u.)
8,GCCACAGCTCTTGATTTCTCGCTGGATCCTGGTTTTCACCCGGAGTCACCTAGTGCAG,8430 fluorescence intensity (a.u.)
9,AATCCCAAGCTAGGTGTTGACCATGGGTCAACAATCTCCCCGGAGTCACCTAGTGCAG,9470 fluorescence intensity (a.u.)
10,GTTGACTTTTTGACAAACGTTTGACTTTTCGTCTTATTCACGGAGTCACCTAGTGCAG,17400 fluorescence intensity (a.u.)
11,CCTAAATGTTTGACACCGTTGACTTTTTTAAACATATTTGCGGAGTCACCTAGTGCAG,33000 fluorescence intensity (a.u.)
12,TGTAAGCTTATGTGTCATCTTTCTTTGTTTGTGAAGAACCCGGAGTCACCTAGTGCAG,8190 fluorescence intensity (a.u.)
13,CGGCTAGGGACGGGGACGACGCCGGAGTGGGTGGGGAAGGCGGAGTCACCTAGTGCAG,8680 fluorescence intensity (a.u.)
14,CCTATTCTAACACTGACGGGTGGGTCTCACAGGGTGACTCCGGAGTCACCTAGTGCAG,16900 fluorescence intensity (a.u.)
15,CCTCCGTTTTTAAATATTTGATGCCGTTGACTTTTTAAAACGGAGTCACCTAGTGCAG,19900 fluorescence intensity (a.u.)
16,ACTTTTAAACCCATGTTTTACCATTCATCTTAATAAAAAACGGAGTCACCTAGTGCAG,8840 fluorescence intensity (a.u.)
17,AACCTCCACACACCCGCTCATACTACAAGCTAGGTAATCACGGAGTCACCTAGTGCAG,8040 fluorescence intensity (a.u.)
18,CCGCCGCTCCACCGTCTCAGCCATCGCCACCGCCCGCAGCCGGAGTCACCTAGTGCAG,8400 fluorescence intensity (a.u.)
19,CCACACTCCTCGCTCGCCTGCCTCTCTGTTCTTAATTAGCCGGAGTCACCTAGTGCAG,8750 fluorescence intensity (a.u.)
20,CACTATTCACGTTTAACGTTTGACCGTTCTTCTTATTTGACGGAGTCACCTAGTGCAG,10300 fluorescence intensity (a.u.)
21,TTTGACGCCGTTGACTTTTTTAAAAATGTTTGACCGTTCACGGAGTCACCTAGTGCAG,25100 fluorescence intensity (a.u.)

row,Sequence,binding signal
1,GTGTATGATGCCGTTGACTTTTTATCCAACGTTTGACCATCGGAGTCACCTAGTGCAG,38800 fluorescence intensity (a.u.)
2,AGCCTATTTCATTTGATATATCATGGTGCATGATCTAATTCGGAGTCACCTAGTGCAG,11100 fluorescence intensity (a.u.)
3,CACCGTTGATTTTTTAGCACATGTTTGACCGTTCGTCTTACGGAGTCACCTAGTGCAG,12900 fluorescence intensity (a.u.)
4,AAATTTGTATAGACGTTTGCTTTTAACTTAGTCCTAAATTCGGAGTCACCTAGTGCAG,9130 fluorescence intensity (a.u.)
5,CTCACTCCTGGCGCCGGTGACCTCTCTGCCACTCCACCGGCGGAGTCACCTAGTGCAG,8550 fluorescence intensity (a.u.)
6,GAACGGTCAAACATGTGCTAAAAAGTCAACGGTGTCAAACCGGAGTCACCTAGTGCAG,10100 fluorescence intensity (a.u.)
7,TACTATTTTTTCTCGTATTCATTATTTTGTGCATTATTTTCGGAGTCACCTAGTGCAG,17200 fluorescence intensity (a.u.)
8,GTTTGACACCGTTGACTTTTTTAAATATGTTTGACCGTTTCGGAGTCACCTAGTGCAG,25000 fluorescence intensity (a.u.)
9,GCTGCCTATTCCATACAAATTTCGTAGGTTCATTTCCAACCGGAGTCACCTAGTGCAG,10000 fluorescence intensity (a.u.)
10,GCCTTTGTCGGTCATGTTCCCATCGCTTTAGTTCTTCTCACGGAGTCACCTAGTGCAG,15000 fluorescence intensity (a.u.)
11,ACATCCTTCTGGGTTGATTTTTTTCTATAGAGGGGTAGGTCGGAGTCACCTAGTGCAG,8590 fluorescence intensity (a.u.)
12,GAGATGCGGCACGGTTGGCTTGTTGACTTTTTCCGGCCCGCGGAGTCACCTAGTGCAG,17500 fluorescence intensity (a.u.)
13,ATCTTCTATTCACGGCTTGCCATCTGTGCACTGTAATTTTCGGAGTCACCTAGTGCAG,9850 fluorescence intensity (a.u.)
14,AACTTGAGCGTTGACCGCTTTGACTCCTCTTCTTTCTCCACGGAGTCACCTAGTGCAG,24900 fluorescence intensity (a.u.)
15,ATGGGTGGAGGAGTGGGAGGGGATTAAATATCGGCGGAGGCGGAGTCACCTAGTGCAG,9240 fluorescence intensity (a.u.)
16,GTCGAGGCGGCGGCGGCGGGGCGCGGAGTGAGGTGGGTGCCGGAGTCACCTAGTGCAG,8640 fluorescence intensity (a.u.)
17,GCATGGTGGCGGCGGGAAGGAGGAGTGGGGCGGCGGGTGCCGGAGTCACCTAGTGCAG,16100 fluorescence intensity (a.u.)
18,TGGCATTTTTTTTTTTGGAATTGAGCACTTGTTAATGTCACGGAGTCACCTAGTGCAG,8110 fluorescence intensity (a.u.)
19,GCTTGGTCTATAAGTTGCTGCTCTGCCCTGCTCGGCCTCACGGAGTCACCTAGTGCAG,12000 fluorescence intensity (a.u.)
20,GAGATGGAGGTGGAGGTGGTGGAGGGGACGACGATGGTGGCGGAGTCACCTAGTGCAG,9610 fluorescence intensity (a.u.)
21,GCACACGCTTCATGTTGACATTTTATCGAATCGTGTTCTGCGGAGTCACCTAGTGCAG,8350 fluorescence intensity (a.u.)

row,Sequence,binding signal
1,TCCAATCTGTGCTGCCTTTATATTAGTTCCACCAAGAAGACGGAGTCACCTAGTGCAG,9380 fluorescence intensity (a.u.)
2,GGGTGGTCCTGCTTCTACCTTGTATACAAAACATTTCTTCCGGAGTCACCTAGTGCAG,17000 fluorescence intensity (a.u.)
3,GGGGCAAGGAAGGAAGGGGAGGGGAGGGGTTGGGGCGATGCGGAGTCACCTAGTGCAG,25900 fluorescence intensity (a.u.)
4,CCTTCACCTCCTTGCAAGTTCCATTCTTTCATCTCGCTTCCGGAGTCACCTAGTGCAG,16500 fluorescence intensity (a.u.)
5,TTCCTAGTACTATCTGCGTTGCGTTGACTGACATGTGGGCCGGAGTCACCTAGTGCAG,17000 fluorescence intensity (a.u.)
6,TTCATAGCCGCCGCATCTCCTTCTCTTCGACTTTTCTCCTCGGAGTCACCTAGTGCAG,9080 fluorescence intensity (a.u.)
7,GTGTTGGTGGCTCTGGCTGCGTCGACGTGCGCAGGGCGTTCGGAGTCACCTAGTGCAG,8050 fluorescence intensity (a.u.)
8,GCTGACATAATTGCTTGTTGGGATTCTTGGGAGGAAATGGCGGAGTCACCTAGTGCAG,8330 fluorescence intensity (a.u.)
9,ATTGGGTTCTTGGAGCTGTTGGATTGGGTTTTTTTGGGAGCGGAGTCACCTAGTGCAG,9180 fluorescence intensity (a.u.)
10,ATGGGGTTGACTTTTTTTTAGGGATTGCTAGGTGCACCGTCGGAGTCACCTAGTGCAG,20100 fluorescence intensity (a.u.)
11,ATACCTCTTGTGTATTAATTAAACATTAGTGTTTCTGTTCCGGAGTCACCTAGTGCAG,48000 fluorescence intensity (a.u.)
12,TTTTCTATACTGTATTTTGTGTCATTTTCAATCATTGATTCGGAGTCACCTAGTGCAG,14400 fluorescence intensity (a.u.)
13,CCCACCGTTTCCAAATGTTTGACGCCGTTGACTTTTTATCCGGAGTCACCTAGTGCAG,31900 fluorescence intensity (a.u.)
14,AGGATTCAATTTGGACTTTGGTGGAGGGGAGGGGCTGCTGCGGAGTCACCTAGTGCAG,22100 fluorescence intensity (a.u.)
15,CTGGGATTTGGTGGAGCTCCTGCGGTGGGGTGCCAGTGATCGGAGTCACCTAGTGCAG,12200 fluorescence intensity (a.u.)
16,GAGGAGGGGAGAAACGGGAGGTTGGTGGTGGTGGTGGAGGCGGAGTCACCTAGTGCAG,15200 fluorescence intensity (a.u.)
17,AAATATTTGACCGTTCGTTTATTATTTTTATTTTTTTTACCGGAGTCACCTAGTGCAG,12200 fluorescence intensity (a.u.)
18,GGGAGGGAGGGTGGCTGTAGTGTGCTAATCACAAATAATTCGGAGTCACCTAGTGCAG,20500 fluorescence intensity (a.u.)
19,GGTTTTCCCTGGATGCCGAGAGGGTTTGGGTGCGCGCCGCCGGAGTCACCTAGTGCAG,8910 fluorescence intensity (a.u.)
20,TGCCATCTCCTTCGCCATTGGAGCTCACCACACACTCGCTCGGAGTCACCTAGTGCAG,9660 fluorescence intensity (a.u.)
21,ATTTTTGACGCCGTTGACTTTTTTTAAATATGTTTGACCGCGGAGTCACCTAGTGCAG,46900 fluorescence intensity (a.u.)

row,Sequence,binding signal
1,TGTTATTGTCCTGTATCAGTCCCGTGCTGTTTTTCTCTTTCGGAGTCACCTAGTGCAG,13000 fluorescence intensity (a.u.)
2,CAAAAACACTCCACATATTTTTCCTTTTAGTTACGTAATTCGGAGTCACCTAGTGCAG,9500 fluorescence intensity (a.u.)
3,ACCGAATCCGAATCCCGCGTTTCTTTGTTGCGCGCGCGACCGGAGTCACCTAGTGCAG,10100 fluorescence intensity (a.u.)
4,ATCAATCTATTAGAATACTTATTACTGTATCTACTTATGTCGGAGTCACCTAGTGCAG,8690 fluorescence intensity (a.u.)
5,CGTTCCACCGCCGCGCCTCTTCCCCGCCCCGATCGGCTGCCGGAGTCACCTAGTGCAG,8810 fluorescence intensity (a.u.)
6,TCCGTTTCGTTTTATTTGACACCGTTGACTTTTTAGCACACGGAGTCACCTAGTGCAG,19500 fluorescence intensity (a.u.)
7,GTTTGTTGCAGTTTGGTGTGTATGTTTGTTGCACTTTGATCGGAGTCACCTAGTGCAG,9920 fluorescence intensity (a.u.)
8,CGTGTCGGTGTCTCATCTCTCTCTCTCTTCCCATCCGCCGCGGAGTCACCTAGTGCAG,8790 fluorescence intensity (a.u.)
9,CTGATCGAATACTCTAGCATTGCGATCTTTCCAAATTTGCCGGAGTCACCTAGTGCAG,8510 fluorescence intensity (a.u.)
10,GGGTTTTGCTTTTGCTGTTGTCTTGGGCTTGGGCCTTTGCCGGAGTCACCTAGTGCAG,8660 fluorescence intensity (a.u.)
11,CTTCTTCTATATCTGTAATCTTTCCTTATCTCCTCCCATGCGGAGTCACCTAGTGCAG,8520 fluorescence intensity (a.u.)
12,TTTGCATTTATTTTTCATTGTTTCCGTCACTTTAGAAATTCGGAGTCACCTAGTGCAG,8260 fluorescence intensity (a.u.)
13,CTATTCTTGTGCATTCTGTTTTTTATCGTACATGCTACAGCGGAGTCACCTAGTGCAG,11800 fluorescence intensity (a.u.)
14,TGAACTCCTAATACTGTCCTACCACTTCTACATGTCTTCTCGGAGTCACCTAGTGCAG,11300 fluorescence intensity (a.u.)
15,CGCAATCCACTTTCTCTCGCCAAGTCGTCGTCCATCCGATCGGAGTCACCTAGTGCAG,9020 fluorescence intensity (a.u.)
16,TTCCCCACCACCACCAACCCAGACCGGCCGCGGCCTATATCGGAGTCACCTAGTGCAG,8270 fluorescence intensity (a.u.)
17,AAATATGGTGGGCCCCACATGGCTGCGCCTCAAGCTTCTCCGGAGTCACCTAGTGCAG,9100 fluorescence intensity (a.u.)
18,AATACTTGCGAGCTCCGATCTCTTCTTCTTCTTCGTGAGCCGGAGTCACCTAGTGCAG,8180 fluorescence intensity (a.u.)
19,CTCTCTCTCTCCTCGCGTGACTCGCGCGTGCCCTCGCCGCCGGAGTCACCTAGTGCAG,8130 fluorescence intensity (a.u.)
20,CAGCAGATTGCCCATCTCTCGTTGTACTGCCAATCTCTCCCGGAGTCACCTAGTGCAG,9530 fluorescence intensity (a.u.)
21,TCGTTACATGTTCTTTCATTCTCGTATTGCATTATCTGCTCGGAGTCACCTAGTGCAG,9260 fluorescence intensity (a.u.)
